Experimental findings from PubChem BioAssay (EPA / NIEHS) are described below.

Active and inactive are the calls of the source. The calls were made as follows: active = hit-call score of the fitted dose curve at least 0.9, where 1 is the maximum; inactive = score below 0.9.

As usually defined, the AC50 is the midpoint of the concentration-response curve, whichever way the signal moves.

The assay deals with Hepatocyte nuclear factor 3-beta (Homo sapiens) (UniProt Q9Y261). Put plainly: ATG_FoxA2_CIS: Attagene CIS-FACTORIAL HepG2 Assay for human Forkhead box A2 (FOXA2) (AID 2282942). To be noted: HepG2 cis-reporter transcription factor activity, 24 h; actives raise or lower the signal. Here is the method: ATG_CIS is a cell-based, multiplexed-readout assay that uses HepG2, a human liver cell line, with measurements taken at 24 hours after chemical dosing in a 24-well plate.ATG_FoxA2_CIS is one of 52 assay component(s) measured or calculated from the ATG_CIS assay. It is designed to make measurements of mRNA induction, a form of inducible reporter, as detected with fluorescence intensity signals by Reverse transcription polymerase chain reaction (RT-PCR) and Capillary electrophoresis technology.Data from the assay component ATG_FoxA2_CIS was analyzed into 1 assay endpoint. This assay endpoint, ATG_FoxA2_CIS, was analyzed with bidirectional fitting relative to DMSO as the negative control and baseline of activity. Using a type of inducible reporter, measures of mRNA for gain or loss-of-signal activity can be used to understand the reporter gene at the transcription factor-level as they relate to the gene FOXA2. Furthermore, this assay endpoint can be referred to as a primary readout, because this assay has produced multiple assay endpoints where this one serves a reporter gene function. To generalize the intended target to other relatable targets, this assay endpoint is annotated to the dna binding intended target family, where the subfamily is forkhead box protein.
Sequence of Hepatocyte nuclear factor 3-beta (Homo sapiens) (Q9Y261 whole entry, looked up): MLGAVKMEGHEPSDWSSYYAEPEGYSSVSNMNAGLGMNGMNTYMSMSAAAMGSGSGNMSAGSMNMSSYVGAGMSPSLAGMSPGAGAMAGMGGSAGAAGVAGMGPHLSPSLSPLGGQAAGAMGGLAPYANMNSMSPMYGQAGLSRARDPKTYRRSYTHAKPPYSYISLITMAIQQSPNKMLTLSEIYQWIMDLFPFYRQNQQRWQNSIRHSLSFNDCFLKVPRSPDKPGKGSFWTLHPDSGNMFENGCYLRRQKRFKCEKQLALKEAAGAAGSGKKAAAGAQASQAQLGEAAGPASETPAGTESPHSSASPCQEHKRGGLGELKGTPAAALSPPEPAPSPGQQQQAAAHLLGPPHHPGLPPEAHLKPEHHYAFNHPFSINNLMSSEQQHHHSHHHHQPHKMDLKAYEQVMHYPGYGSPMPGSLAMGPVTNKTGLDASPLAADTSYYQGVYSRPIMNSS
Human liver HepG2 cells are transiently transfected with multiple reporter transcription units (MRTUs) in 6-well plates using FuGene 6 reagent (Roche; 3 ml FuGene/1 mg DNA). The MRTU constructs are regulated by a cis-regulating element (promoter). […] A major difference between the CIS and TRANS system is that in CIS activities of endogenous TFs are measured, whereas the TRANS assay evaluates changes in activities of exogenous, chimeric NR-Gal4 proteins. […] At the end of 24 hour incubation, total RNA was isolated using TriZol reagent (Invitrogen). The isolated RNA is then reverse-transcribed using oligo(dT) primer and Mo-MLV reverse transcriptase (Invitrogen) with DNAse I (Ambion) treatment for 30 min. The one-tenth of the produced cDNA was amplified by PCR using Taq DNA polymerase (Invitrogen) and two reporter sequence-specific primers. The PCR products were fluorescently labeled by primer extension with 6-arboxyfluorescein (6-FAM) 5'-labeled reporter sequence-specific primer (2 min at 95 C, 20 s at 68 C and 10 min at 72 C) and these products were digested with 5U of HpaI (New England Biolabs) for 2h at 37 C. The fragments were purified using Qiaquick PCR columns (Qiagen), analyzed on an ABI 3130xL genetic analyzer (Applied Biosystems) with peak positions identified by using a set of X-rhodamine (ROX)-labeled MapMarker1000 molecular weight standards (BioVentures). The raw capillary electrophoresis data was processed using Attagraph software (Attagene).
`CCCCCCCCCCCCOCCO`: the AC50 was 47.6 µM (active).

`Cc1ccc(C(=O)O)o1`: the outcome was inactive.

Take `CC1(C)[C@H]2CC[C@]1(C)[C@H](O)C2`: the compound was called inactive.

For the compound `CC(=O)OCCOC(C)=O`, the compound was called inactive.

Regarding `CCCCCCCCC`, the result was inactive.

On to `COC(=O)c1ccc(C)cc1`, for which the compound was called inactive.

Take `CC(C)OP(=O)(CP(=O)(OC(C)C)OC(C)C)OC(C)C`: the result was inactive.

Take `CNC(=O)Oc1ccc2c(c1)[C@]1(C)CCN(C)[C@@H]1N2C`: the result was inactive.

`O=C(COc1ccc(Cl)cc1)N1CCN(Cc2ccc3c(c2)OCO3)CC1`: the compound was classed as inactive.

With `C=C(C)C(=O)OCCOC(=O)CC(C)=O`, the compound was classed as inactive.

With `C=CCOc1nc(OCC=C)nc(OCC=C)n1`, the outcome was inactive.

As to `O=C(O)CCCCCCCCCCC(=O)O`, the result was inactive.

Regarding `COc1ccc(Cl)cc1C`, the result was inactive.

Consider `O=C(O)c1snc(Cl)c1Cl`, for which the call was inactive.

As for `O=S(=O)(O)c1cccc2c(S(=O)(=O)O)cccc12`, the compound was classed as inactive.

For the compound `CCCCCCCCCCC(CO)CCCCCCCC` (stereo not given), the call was inactive.

On to `CCCCNC(=O)NS(=O)(=O)c1ccc(C)cc1`, for which the outcome was inactive.

Regarding `CC(=O)Nc1ccc(CC(=O)O)cc1`, the compound was classed as inactive.

Take `NNc1nc(-c2ccc(N)cc2)cs1`: the compound was classed as inactive.

With `C=C(C)[C@@H]1CC[C@@H](C)C[C@@H]1O`, the compound was classed as inactive.

Take `S=C(S)NCCNC(=S)S`: the compound was called inactive.

With `Cc1ccc(Nc2ccc(O)c3c2C(=O)c2ccccc2C3=O)cc1`, the compound was classed as inactive.

As to `Cc1ccc2n[nH]nc2c1`, the result was inactive.

For the compound `CC(C)(C)c1n[nH]c(=S)n(N)c1=O`, the outcome was inactive.

For the compound `CC(=O)C(=O)O`, the compound was classed as inactive.

As to `CC1COc2ccccc2N1C(=O)C(Cl)Cl` (stereo not given), the result was inactive.

Consider `CCc1c(C)cc(N)c(CC)c1N`, for which the result was inactive.

For the compound `CCCOCC(C)O` (stereo not given), the compound was called inactive.

Regarding `OC1C(O)C(O)C(O)C(O)C1O` (stereo not given), the result was inactive.

Turning to `CC(C)(COC(=O)c1ccccc1)COC(=O)c1ccccc1`, the result was inactive.

For `C=C(C)C(=O)OCc1ccccc1`, the outcome was inactive.

`CN(C)c1ccc(O)c2c1C[C@H]1C[C@H]3[C@H](N(C)C)C(=O)C(C(N)=O)=C(O)[C@@]3(O)C(=O)C1=C2O`: the compound was called inactive.

For `CCCCCCCCCCCCCCCC(=O)OC[C@H](O)[C@H]1OC(=O)C(O)=C1O`, the concentration at half-maximal activity (AC50) is 159 µM (active).

Take `CC(C)(CO)[N+](=O)[O-]`: the call was inactive.

For the compound `CCN(CC)c1ccc2c(-c3ccccc3C(=O)O)c3ccc(=[N+](CC)CC)cc-3oc2c1`, the result was inactive.

For `CC(CC(C)(C)C)CC(C)(C)CC(C)(C)C` (stereo not given), the outcome was inactive.

As for `CC(C)=CCCC(C)CC=O` (stereo not given), the compound was called inactive.

On to `NC(=O)c1ccccc1Cl`, for which the compound was classed as inactive.

`O=C(O)c1cn(-c2ccc(F)cc2)c2cc(N3CCNCC3)c(F)cc2c1=O`: the compound was called inactive.

As to `N#Cc1nc(Cl)c(Cl)c(Cl)c1Cl`, the AC50 was 6.82 µM (active).
